GLP1R inv ag: GLP-1 receptor (human) inverse agonism; P43220; HEK293 GLP-1R CRE-luciferase, luminescence, 24 h; GLP-1R form is constitutively active; Potency, µM (top dose mostly 38.3 µM), inactives show at the highest dose activity change, negative = inhibition, most hits filed as inhibitors; actives 1.6% (n = 410,000); also: % is scaled to controls: 0 for no effect and ±100 for the full control effect; nearly all actives have a fitted effect of over 55% in size
Target sequence (P43220 whole entry, looked up): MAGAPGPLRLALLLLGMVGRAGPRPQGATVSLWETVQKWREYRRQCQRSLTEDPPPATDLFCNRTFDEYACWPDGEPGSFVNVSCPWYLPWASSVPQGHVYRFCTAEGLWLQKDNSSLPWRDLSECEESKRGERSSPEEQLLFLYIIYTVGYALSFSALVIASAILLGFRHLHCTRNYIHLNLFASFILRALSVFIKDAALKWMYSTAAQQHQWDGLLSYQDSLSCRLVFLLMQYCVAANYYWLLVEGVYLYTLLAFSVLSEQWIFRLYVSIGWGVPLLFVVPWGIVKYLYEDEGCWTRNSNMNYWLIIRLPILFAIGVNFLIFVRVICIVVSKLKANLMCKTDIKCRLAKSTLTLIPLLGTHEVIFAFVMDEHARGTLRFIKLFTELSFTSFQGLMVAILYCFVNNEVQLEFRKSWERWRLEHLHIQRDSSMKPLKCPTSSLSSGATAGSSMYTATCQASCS
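Using stably transfected HEK293 (constitutively active GLP-1R, cAMP-luciferase reporter), compounds were incubated 24 hr and luciferase measured by luminescence.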
GLP-1R agonist: agonists of human GLP-1 receptor; P43220; HEK293 GLP-1R CRE-luciferase, luminescence, 4-6 h; cells express a hypersensitive GLP-1R form; Potency, µM (titrated, usually from 45.6 µM), inactives show at the top dose activation, usual class: activators; actives 0.007% (n = 380,000); AID 624172; also: % of control where 0% means no effect
HepG2 viability: counter-screen for TGF-b inhibitors: cytotoxicity in HepG2 cells. AID 588856. Potency, µM (top dose mostly 46.1 µM), for inactives: at the top dose activity change, negative = cytotoxicity, hits mostly cytotoxic. HepG2 CAGA-GFP viability, ATP luminescence, 18 h. actives 0.76% (n = 410,000)
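HepG2 CAGA-GFP cells (1000/well, DMEM with 1% FBS) received compound, then TGF-beta at 500 pg/mL final, and were incubated 18 hours at 37 degrees C. Viability was read by CellTiter-Glo luminescence. Media-only wells were set as complete cell-killing and DMSO as no toxicity.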
ATXN viability: reduces viability in counter-screen for ATXN expression inhibitors | AID 651635 | actives 0.49% (n = 400,000) | S2 cells (HEK-293 line with an ATXN2-luciferase reporter) viability, CellTiter-Fluor protease fluorescence, 24 h | Potency, µM (top dose mostly 56.7 µM), hits mostly cytotoxic; also: nearly all actives have a fitted effect of over 40% in size
TGFb SMAD3 inh: blocks TGF-b signaling; actives 1.2% (n = 410,000); Potency, µM (series often up to 46.1 µM), for inactives: at the highest dose activity, negative = inhibition, actives largely listed as inhibitors; HepG2 CAGA-GFP TGF-b/SMAD3 reporter, GFP fluorescence, 18 h; TGF-beta stimulated, 500 pg/mL final; also: % is scaled to controls: 0 for no effect and ±100 for the full control effect; nearly all actives have a fitted effect of over 65% in size
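Smad-responsive CAGA-GFP expression was quantified in HEPG2 cells exposed to compounds and 500 pg/mL final TGF-beta for 18 h at 37 degrees C; unstimulated wells defined full inhibition.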
ATXN2 expr inh: reduces ATXN2 reporter expression in HEK-293 cells; HEK-293 ATXN2-luciferase reporter, luminescence, 24 h; Potency, µM (titrated, usually from 57 µM), without a hit: at the top dose activity change, negative = inhibition, actives largely listed as inhibitors; actives 0.72% (n = 360,000); also: % is scaled to controls: 0 for no effect and ±100 for the full control effect; nearly all actives have a fitted effect of over 55% in size
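qHTS (up to 57 uM final) was run with 24 h compound exposure of reporter cells at 37 °C. Each well was multiplexed: SteadyGlo luminescence measured ATXN2-luciferase expression after a fluorogenic Gly-Phe-AFC viability readout (25 uM final).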
An asterisk follows results filed as active; i = inactive; ? = inconclusive; / = no result given; ! = repeats disagree. A selection: hits, their analogues and other compounds. The true share with any hit is near 3.7%. Calls follow the shape of the dose curve; as a rule, active = well fitted curve in the direction sought with a large enough effect; inconclusive = small, poorly fitted or top-dose-only effect, or another doubt; inactive = no such curve, though single readings can be large; an effect the other way counts as inactive or inconclusive. Potency is read from the fitted curve at half-maximal effect.

SMILES | GLP1R inv ag | GLP-1R agonist | HepG2 viability | ATXN viability | TGFb SMAD3 inh | ATXN2 expr inh
CCNCc1cc(OCC)c(OCC(=O)NCCc2ccccc2)cc1Cl | ? | 1% | -6% | i | -1% | 1%
CNC(=O)c1cc(Oc2ccc(NC(=O)Nc3ccc(Cl)c(C(F)(F)F)c3)cc2)ccn1 | ? | -3% | 16µM*! | 16µM* | ? | 18µM*!
CCN(c1ccccc1)S(=O)(=O)c1ccc(OC)c(NC(=O)Cc2ccc(F)cc2)c1 | ? | 13% | -14% | i | -8% | -3%
C=C1C(=O)OC2C=C(C)CCC=C(C)CCC12 (stereo not drawn) | / | / | / | / | / | -4%
CN(C)CC[C@H](CSc1ccccc1)Nc1ccc(S(=O)(=O)NC(=O)c2ccc(N3CCN(Cc4ccccc4-c4ccc(Cl)cc4)CC3)cc2)cc1[N+](=O)[O-] | / | / | / | / | / | -15%
Cc1ccc(NC(=O)CSc2nc3c(sc4ccccc43)c(=O)n2CCCC(=O)NC2CCCC2)cc1C | 4% | / | -5% | / | -6% | /
COc1ccccc1N1CCN(Cc2ccc(O)c3ncccc23)CC1 | ? | 7% | -57% | ? | ? | 3.5µM*
O=c1c(Cc2ccc(F)cc2)c(O)ccn1Cc1cccc(Cl)c1 | 7.9µM* | -10% | -6% | i | -16% | -24%
CN(C)CCCN(C(=O)COc1ccccc1)c1nc2ccc(F)cc2s1 | ? | -5% | -2% | i | 18% | /
Cc1nc2c(OCCC3CCCCC3)cccn2c1N(C)C(=O)CCC1CCCC1 | ? | 0% | 18µM* | ? | 16µM* | ?
CCOC(=O)c1cc(C)n(CC2CCC(C(=O)Nc3ccccc3OC)CC2)c1C (stereo not drawn) | ? | / | -22% | / | 11µM* | /
Cc1cc(OCCCN2CCC(C(O)(c3ccccc3)c3ccccc3)CC2)ccc1Br | ? | -16% | / | 22µM* | / | 32µM*
COC(=O)CCC(=O)N(CCN(Cc1ccccc1)C(=O)CCC(=O)OC)Cc1ccccc1 | 20% | 6% | -37% | i | 4% | -8%
CC1CCCN(C(c2cccs2)c2nnnn2Cc2ccccc2)C1 (stereo not drawn) | 11µM* | 6% | -3% | i | -5% | -12%
Cc1ccc(CSc2nnc(-c3ccccn3)n2Cc2cccs2)cc1 | ? | -3% | -4% | ? | ? | ?
CCN(CC)S(=O)(=O)c1ccc2c(c1)N(CC(=O)NCCCN1CCN(c3cc(Cl)ccc3C)CC1)C(=O)CO2 | 11µM* | 6% | 13µM* | / | ? | ?
C/C(=N\NC(=O)C1CCCC1)c1ccc(NC(=O)C(F)(F)F)cc1 | 30% | -4% | -94% | i | 11µM* | 9%
CN1CCN(c2nc3c(=O)[nH]c(N)nc3n2C2OC(CO)C(O)C2O)CC1 (stereo not drawn) | / | / | 32% | / | 3% | /
CCC(=O)Nc1cc2[nH]c(=O)cc(C)c2cc1C | 19% | -7% | -5% | / | 20% | -18%
CCCc1cc(-c2n[nH]c(C)c2-c2ccc(C(=O)OCC)o2)c(O)cc1O | ? | 5% | -50% | ? | 14µM* | ?
Fc1ccc(C(c2nnnn2C2CCCC2)N2CCc3ccccc32)cc1 (stereo not drawn) | ? | -6% | -16% | i | 3% | -11%
COc1cc(CN2CCC3(CC2)CC3C(=O)Nc2ccc3sc(C)nc3c2)ccc1F (stereo not drawn) | / | / | / | i | / | /
O=C(NC1CC1)[C@@H]1C[C@@H](Sc2nc3ccccc3[nH]2)CN1CC1CCCCC1 | / | / | / | i | / | /
COc1ccc(OCc2cccc(C(=O)NN)c2)cc1 | ? | -4% | 4% | i | -3% | 2.2µM*
CSCCC(NS(=O)(=O)c1ccc2c(c1)oc(=O)n2C)C(=O)N1CCN(c2cccc(Cl)c2)CC1 (stereo not drawn) | 10% | / | -6% | / | ? | /
COc1ccc2sc(N(CCN(C)C)C(=O)/C=C/c3cccs3)nc2c1 | ? | -6% | 20µM* | ? | ? | /
